From PubChem BioAssay (NCI)
Compounds without any hit were thinned out: in the full panel of roughly 83,000, 20% have a hit.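 The test compound was applied at a single concentration to cells in 96-well plates for 48 hours, and percent growth was recorded.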 Unmarked numbers belong to inactive results. The source made the active and inactive calls. Rule for the calls: active = growth percent below 10; inactive = the rest.

Key:
Assay in all cases: NCI-60 one-dose screen, 48 h (100 = growth as untreated, 0 = no growth, -100 = all killed)
Conditions in all cases: 10 µM unless noted
[1] = tested on: HCT-15 colon
[2] = tested on: HT29 colon
[3] = tested on: SNB-75 CNS
[4] = tested on: SNB-19 CNS
[5] = tested on: U251 CNS
[6] = tested on: PC-3 prostate
[7] = tested on: SK-MEL-5 melanoma
[8] = tested on: UACC-62 melanoma
[9] = tested on: LOX IMVI melanoma
[10] = tested on: SK-MEL-28 melanoma
[11] = tested on: SK-MEL-2 melanoma
[12] = tested on: EKVX NSCLC
[13] = tested on: SN12C renal
[14] = tested on: UO-31 renal
[15] = tested on: TK-10 renal
[16] = tested on: ACHN renal
[17] = tested on: CAKI-1 renal
[18] = tested on: CCRF-CEM leukemia
[19] = tested on: MOLT-4 leukemia

SMILES	growth [1]	growth [2]	growth [3]	growth [4]	growth [5]	growth [6]	growth [7]	growth [8]	growth [9]	growth [10]	growth [11]	growth [12]	growth [13]	growth [14]	growth [15]	growth [16]	growth [17]	growth [18]	growth [19]
Cc1ccc(S(=O)(=O)Nn2c3c(cc(-c4nc5ccccc5s4)c2=O)CCCCCC3)cc1	97%	112%	91.9%	99.2%	99.9%	99.7%	96.2%	84.4%	95.9%	110%	99.2%	92.5%	95.9%	78.9%	111%	97.5%	86.6%	105%	100%
CCC(CC)NCC(C)(C)O	101%	108%	98.1%	94.6%	103%	89.9%	110%	94.4%	101%	115%	110%	102%	97.9%	88.2%	109%	102%	89.5%	100%	103%
O=C1Nc2cc(-c3ccc(NS(=O)(=O)c4ccccc4)cc3)ccc2/C1=C/c1ccc[nH]1	62.9%	84.2%	98.5%	98.1%	97.9%	82.5%	91.2%	89.3%	69.3%	108%	112%	28.9%	96.2%	69.2%	68.9%	88.5%	82.9%	63.9%	73.1%
CCNC(=O)Oc1ccc(/C(=C(\C)c2ccccc2)c2ccc(OCCN(CC)CC)cc2)cc1	16.5%	15.3%	78.5%	86.9%	68.2%	70.8%	34.4%	59.1%	65.3%	63.3%	97.6%	96%	82.1%	61.6%	95.6%	102%	59.3%	84%	76.2%
O=[N+]([O-])c1cc(Br)c2cccc3c2c1CC3	100%	108%	100%	98.7%	99.8%	96.2%	102%	89%	109%	106%	118%	109%	101%	90.8%	110%	110%	95.3%	99.9%	104%
COc1cccc2c1c1nc3cc(C)c(C)cc3nc1n2CCN(C)C	13.1%	11%	34%	25.4%	25.9%	18.3%	10.7%	14.6%	1.15% (active)	36%	11%	25.7%	16.9%	6.86% (active)	52.1%	-12.3% (active)	9.75% (active)	27.6%	10.5%
CCOC(=O)c1ccc2c(c1)ncn2-c1ccc(NC(=O)Nc2cccc(C)c2)cc1	13.6%	49.1%	87.6%	49.8%	46.1%	67.4%	83.2%	71.3%	5.37% (active)	88.7%	85.4%	84.7%	69.6%	66.6%	123%	66.7%	74.6%	45.8%	43.2%
N=C(N)c1ccc(OCCCCCCCCCCOc2ccc(C(=N)N)cc2)cc1	37.3%	-90.8% (active)	-76.9% (active)	-91.9% (active)	-85.5% (active)	-91.3% (active)	-96.1% (active)	-97.2% (active)	-97.3% (active)	-93.9% (active)	-90.3% (active)	-84.4% (active)	-96.3% (active)	43.9%	-93.5% (active)	-21.3% (active)	-94.8% (active)	-47.8% (active)	-61% (active)
O=C1Nc2cc(-c3ccc(NC(=O)c4ccccc4)cc3)ccc2/C1=C/c1ccc[nH]1	87.9%	109%	99%	98.8%	90.2%	101%	103%	98.4%	96.2%	119%	102%	51.1%	101%	71.6%	113%	95.8%	100%	92.4%	92.8%
N/C(=N\C(N)=N\c1nc2ccccc2s1)c1ccnc(Br)c1	19.6%	10.2%	-13.2% (active)	39.1%	26.3%	35.3%	27.1%	27.7%	33.8%	57.2%	7.48% (active)	82.6%	40.5%	33.1%	82.2%	27.6%	25.4%	21.3%	34%
CCN(CC)CCn1c(=O)c2cc(OC)c(OC)cc2c2ccc3cc4c(cc3c21)OCO4	54.7%	17.1%	47.9%	27.1%	22.7%	48%	36.1%	16.8%	-42.2% (active)	53.4%	93.2%	83.9%	32.9%	22.8%	67.6%	10.2%	17.3%	2.85% (active)	-9.32% (active)
C=C(C)[C@@H]1CC[C@]2(CN)CC[C@]3(C)[C@H](CC[C@@H]4[C@@]5(C)CCCNC(C)(C)[C@@H]5CC[C@]43C)[C@@H]12	-92.4% (active)	-85.8% (active)	-27.7% (active)	-58.5% (active)	-89.7% (active)	-10.5% (active)	-9.72% (active)	29%	-98.3% (active)	-28.3% (active)	6.75% (active)	6.81% (active)	-25.5% (active)	5.31% (active)	-10.6% (active)	-91.8% (active)	-94.5% (active)	-27.4% (active)	-45.4% (active)
COc1cc2nc(-c3ccc(C(F)(F)F)cc3)cc(OCCN3CCCCC3)c2cc1OC	43.7%	46.4%	54.4%	91.1%	72.3%	61.3%	70.4%	89.7%	-15.5% (active)	70.2%	105%	62.4%	63.6%	54.3%	93.9%	81.4%	45.2%	78.8%	65.3%
Cn1cc(CC2CC(=O)N(c3ccccc3)C2=O)sc1=NC(=O)c1ccccc1 (centres undefined)	101%	103%	82%	100%	102%	95.5%	101%	93.3%	102%	98.1%	106%	95.1%	103%	83.5%	102%	101%	94.7%	108%	106%
O=C1c2ccc3c4c(ccc(c24)C(=O)N1CCCNCc1ccccc1Cl)C(=O)N(CCCNCc1ccccc1Cl)C3=O	-46% (active)	-42.5% (active)	-97.9% (active)	-76.9% (active)	-52.8% (active)	-37.7% (active)	-96.6% (active)	-59.5% (active)	-53.7% (active)	-92.2% (active)	-60.6% (active)	-46.7% (active)	-87.1% (active)	-35% (active)	-54.9% (active)	-39.3% (active)	-12.6% (active)	-15.5% (active)	-24.4% (active)
O=S(=O)(NCCCNc1nccc(-c2c(-c3cccc(F)c3)nc3sccn23)n1)c1cccc(F)c1	22.6%	30.6%	88.6%	76.8%	70%	27.1%	13.5%	6.36% (active)	39%	68.3%	47.6%	52.4%	56.3%	28.2%	72.3%	42.5%	41.5%	24.7%	9.94% (active)
